# Measured values published in PubChem BioAssay (Tox21).
# “And” between values parts separate entries of the source, which are not always exact repeats. Identical values can stand only once. Records with an inconclusive call do not appear. A call without a number means that no potency is given here. Where a structure was tested more than once in an assay, its records may differ in their call. The source made the active and inactive calls. Unless noted, calls follow the shape of the full dose curve.
# Assays:
# [1] = Nuclear factor erythroid 2-related factor 2/antioxidant responsive element (Nrf2/ARE) small molecule agonists: qHTS cell viability counter screen in human keratinocytes (AID 1919968; active = well fitted curve in the direction sought with a large enough effect in the repeat runs; an effect the other way counts as inactive or inconclusive; also: nearly all actives have a fitted effect of over 55% in size)
# How it was run: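 Cytotoxicity was multiplexed with the Nrf2/ARE luciferase assay in the same wells. Stably transfected HaCaT keratinocytes were treated with test compounds for 23 h at 37 C. Cell viability was then measured by CellTiter-Fluor fluorescence.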
# [2] = Nuclear factor erythroid 2-related factor 2/antioxidant responsive element (Nrf2/ARE) small molecule agonists: luciferase reporter gene qHTS assay in human keratinocytes (AID 1919969); also: nearly all actives have a fitted effect of over 35% in size; also: potency is read from the fitted curve at half-maximal effect
# [3] = molecular target: KiSS-1 receptor (Homo sapiens) (UniProt Q969F8); experiment: Human kisspeptin (KISS1R) small molecule agonists, calcium flux assay in KISS1R-HEK293 cells (AID 1920064; active = well fitted curve in the direction sought with a large enough effect in the repeat runs; an effect the other way counts as inactive or inconclusive)
# How it was run: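 Agonist activity is monitored as intracellular calcium rise in engineered HEK293 cells carrying human KISS1R. Cells are dye-loaded for 1 h at 37 C before compound addition, and fluorescence is recorded for 3 min.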
# [4] = G protein-coupled receptor (GPCR) small molecule agonists, calcium flux assay: HEK293 wild type cell line counter screen (AID 1920065)
# How it was run: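 Seed cells, incubate 18 h (37 C, 5% CO2); add calcium dye, 1 h at 37 C; pin-transfer compounds, ATP control or DMSO; read fluorescence 480/540 nm each second for 3 min.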
# [5] = p53 small molecule agonists, cell-based qHTS assay with human liver microsomes (AID 1963577)
# How it was run: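 p53RE-bla reporter cells were pre-incubated 5 h at 37 C, then treated with compounds plus human liver microsomes (0.5 mg/mL final) and NADPH (0.5 mg/mL final) for 16 h at 37 C. Beta-lactamase activity was read by LiveBLAzer fluorescence after 2 h at room temperature.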
# [6] = p53 small molecule agonists, cell-based qHTS assay with rat liver microsomes (AID 1963578)
# How it was run: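 p53RE-bla cells were exposed to compounds together with rat liver microsomes (0.5 mg/mL final) and NADPH (0.5 mg/mL final) for 16 h at 37 C, then read by LiveBLAzer beta-lactamase fluorescence after 2 h at room temperature.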
# [7] = p53 small molecule agonists, cell-based qHTS assay with human liver microsomes: qHTS cell viability counter screen (AID 1963579); also: nearly all actives have a fitted effect of over 45% in size
# How it was run: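 p53RE-bla cells (4,000/well) were pre-incubated 5 h at 37 C, then given compounds in DMSO plus human liver microsomes (0.5 mg/mL final) and NADPH (0.5 mg/mL final) for 16 h at 37 C. Viability was read by CellTiter-Glo luminescence.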
# [8] = p53 small molecule agonists, cell-based qHTS assay with rat liver microsomes: qHTS cell viability counter screen (AID 1963580); also: nearly all actives have a fitted effect of over 45% in size
# How it was run: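 Counter screen for cytotoxicity under metabolic activation: rat liver microsomes and NADPH, 0.5 mg/mL final each, added with compounds to p53RE-bla HCT-116 cells; 16 h at 37 C, then ATP luminescence read.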
# [9] = p53 small molecule agonists, cell-based qHTS assay: qHTS cell viability counter screen (AID 1963581); also: nearly all actives have a fitted effect of over 45% in size
# How it was run: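 Viability was counter-screened in parallel with the p53 agonist reporter by measuring intracellular ATP luminescence in the same HCT-116 p53RE-bla wells after 16 h compound treatment at 37 C.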
# [10] = p53 small molecule agonists, cell-based qHTS assay (AID 1963582; active = well fitted activation curve with a large enough effect in the signal ratio in the repeat runs, not every such curve was filed as active; the % refers to the signal ratio)
# How it was run: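 Cells carrying a p53-responsive bla reporter are treated with test compounds for 16 h at 37 C; beta-lactamase activity is then detected with LiveBLAzer B/G FRET substrate after 2 h at room temperature.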
# [11] = molecular target: 5-hydroxytryptamine receptor 2A (Homo sapiens) (UniProt P28223); experiment: 5-hydroxytryptamine receptor 2A (HTR2A) small molecule antagonists, cell-based qHTS assay (AID 1963586); also: nearly all actives have a fitted effect of over 45% in size
# How it was run: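 CHO cells stably expressing human HTR2A were plated for 18 h at 37 C, then loaded with calcium dye for 1 h. Compounds were preincubated 5 min at room temperature before DOI (4 nM solution) was added. Kinetic fluorescence was read for 3 min.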
# [12] = molecular target: 5-hydroxytryptamine receptor 2A (Homo sapiens) (UniProt P28223); experiment: 5-hydroxytryptamine receptor 2A (HTR2A) small molecule agonists, cell-based qHTS assay (AID 1963587); also: nearly all actives have a fitted effect of over 30% in size; also: potency is read from the fitted curve at half-maximal effect
# How it was run: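 HTR2A-CHO cells, plated 18 h at 37 C/5% CO2, dye-loaded 1 h at 37 C; compounds in DMSO added by pin tool (agonist mode). Intracellular calcium flux read as kinetic fluorescence on FDSS over 2 min at 1 s intervals.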
# [13] = molecular target: Muscarinic acetylcholine receptor M1 (Homo sapiens) (UniProt P11229); experiment: Cholinergic receptor muscarinic 1 (CHRM1) small molecule antagonists, cell-based qHTS assay (AID 1963588); also: nearly all actives have a fitted effect of over 40% in size
# How it was run: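 Compounds were tested at 15 concentrations in three independent runs. Dye-loaded CHRM1-CHO cells were exposed 5 min at room temperature before stimulation by acetylcholine added at 50nM. Intracellular calcium was read kinetically on FDSS for 3 min.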
# [14] = molecular target: Muscarinic acetylcholine receptor M1 (Homo sapiens) (UniProt P11229); experiment: Cholinergic receptor muscarinic 1 (CHRM1) small molecule agonists, cell-based qHTS assay (AID 1963589); also: nearly all actives have a fitted effect of over 35% in size; also: potency is read from the fitted curve at half-maximal effect
# How it was run: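 Cells were plated and incubated 18 h at 37 C/5% CO2, loaded with calcium dye for 1 h at 37 C, then treated with compounds in DMSO. Fluorescence was recorded kinetically at 1 sec intervals.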
# [15] = cAMP Responsive Elements (CRE) small molecule agonists, cell-based qHTS assay (AID 1963590)
# How it was run: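 Cells carrying a CRE-driven beta-lactamase reporter (HEK 293T) are seeded, incubated overnight (18 h), and treated with test compounds for 3 h at 37 C; reporter activity is then detected with a FRET substrate after 2 h at room temperature.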
# [16] = cAMP Responsive Elements (CRE) small molecule antagonists, cell-based qHTS assay (AID 1963591; active = well fitted inhibition curve with a large enough effect in the signal ratio in the repeat runs, not every such curve was filed as active; the % refers to the signal ratio)
# How it was run: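 Cells (CRE-bla HEK 293T, DMEM with 10% dialyzed FBS and 25 mM HEPES) are seeded and incubated 18 h. Compounds are added with NKH477 agonist at 0.25 uM final for 3 h, then FRET substrate for 2 h.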
# [17] = molecular target: Beta-2 adrenergic receptor (Homo sapiens) (UniProt P07550); experiment: Adrenergic beta2 receptor (ADRB2) small molecule antagonists, cell-based qHTS assay (AID 1963592); also: series mostly up to about 92 µM; nearly all actives have a fitted effect of over 50% in size
# How it was run: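 Assay format: CHO-ADRB2 cells, 18-20hr seeding at 37C/5% CO2, then compound plus 1nM isoproterenol agonist mix for 0.5hr RT. Homogeneous time-resolved fluorescence cAMP detection after 1hr, expressed as 665/615 nm ratio.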
# [18] = molecular target: Beta-2 adrenergic receptor (Homo sapiens) (UniProt P07550); experiment: Adrenergic beta2 receptor (ADRB2) small molecule agonists, cell-based qHTS assay (AID 1963593);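 also: CHO cells stably overexpressing human ADRB2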
# How it was run: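 CHO cells stably over-expressing ADRB2 were plated overnight at 37C, then dosed with compounds plus a stimulation mix containing 100uM IBMX and 25uM Ro-20-1724 for 0.5hr at room temperature. cAMP was measured by HTRF competition, 1hr.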
# [19] = molecular target: D(2) dopamine receptor (Homo sapiens) (UniProt P14416); experiment: Dopamine D2 receptor (DRD2) small molecule antagonists, cell-based qHTS assay (AID 1963595; active = well fitted inhibition curve with a large enough effect in the signal ratio in the repeat runs, with a control signal flat; the % refers to the signal ratio)
# How it was run: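 Antagonist mode in DRD2-HEK293 cells: after compound addition with 0.1 mM Ro20-1724, cells received quinpirole (12 nM) and NKH477 (200 nM) for 30 min at room temperature; HTRF cAMP read after 1 h detection.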
# [20] = molecular target: D(2) dopamine receptor (Homo sapiens) (UniProt P14416); experiment: Dopamine D2 receptor (DRD2) small molecule agonists, cell-based qHTS assay (AID 1963594); also: nearly all actives have a fitted effect of over 35% in size
# How it was run: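 HEK293 cells stably expressing DRD2 were cultured 24 h at 37 C, then given Ro20-1724 (0.1 mM final) and compounds for 10 min at room temperature. NKH477 (200nM) was then added for 30 min. cAMP was read by HTRF.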
# Chain of Muscarinic acetylcholine receptor M1 (Homo sapiens) (P11229 whole entry, looked up): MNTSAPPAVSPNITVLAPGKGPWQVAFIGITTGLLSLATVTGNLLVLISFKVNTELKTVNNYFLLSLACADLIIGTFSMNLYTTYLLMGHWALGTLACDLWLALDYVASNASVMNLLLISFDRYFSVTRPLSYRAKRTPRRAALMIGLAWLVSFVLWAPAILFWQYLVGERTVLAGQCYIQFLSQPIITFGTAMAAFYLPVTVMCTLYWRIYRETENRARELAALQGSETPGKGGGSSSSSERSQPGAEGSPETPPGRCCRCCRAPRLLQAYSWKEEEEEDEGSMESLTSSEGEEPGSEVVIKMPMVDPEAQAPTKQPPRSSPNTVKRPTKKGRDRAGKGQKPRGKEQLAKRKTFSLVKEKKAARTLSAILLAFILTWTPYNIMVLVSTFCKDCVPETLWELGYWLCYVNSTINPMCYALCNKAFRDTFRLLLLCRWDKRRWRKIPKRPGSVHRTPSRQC
# Chain of Beta-2 adrenergic receptor (Homo sapiens) (P07550 whole entry, looked up): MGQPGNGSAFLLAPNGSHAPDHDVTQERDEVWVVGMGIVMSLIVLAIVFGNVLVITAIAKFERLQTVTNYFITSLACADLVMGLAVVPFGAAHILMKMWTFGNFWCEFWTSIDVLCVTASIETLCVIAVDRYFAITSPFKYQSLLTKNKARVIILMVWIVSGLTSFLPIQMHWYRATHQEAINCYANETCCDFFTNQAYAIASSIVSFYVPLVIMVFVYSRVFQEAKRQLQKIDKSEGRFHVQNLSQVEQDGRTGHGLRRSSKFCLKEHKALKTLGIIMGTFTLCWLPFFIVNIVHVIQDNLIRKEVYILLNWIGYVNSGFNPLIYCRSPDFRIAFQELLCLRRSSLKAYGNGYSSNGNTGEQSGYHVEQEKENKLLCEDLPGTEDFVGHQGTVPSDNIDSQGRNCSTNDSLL
# Chain of KiSS-1 receptor (Homo sapiens) (Q969F8 whole entry, looked up): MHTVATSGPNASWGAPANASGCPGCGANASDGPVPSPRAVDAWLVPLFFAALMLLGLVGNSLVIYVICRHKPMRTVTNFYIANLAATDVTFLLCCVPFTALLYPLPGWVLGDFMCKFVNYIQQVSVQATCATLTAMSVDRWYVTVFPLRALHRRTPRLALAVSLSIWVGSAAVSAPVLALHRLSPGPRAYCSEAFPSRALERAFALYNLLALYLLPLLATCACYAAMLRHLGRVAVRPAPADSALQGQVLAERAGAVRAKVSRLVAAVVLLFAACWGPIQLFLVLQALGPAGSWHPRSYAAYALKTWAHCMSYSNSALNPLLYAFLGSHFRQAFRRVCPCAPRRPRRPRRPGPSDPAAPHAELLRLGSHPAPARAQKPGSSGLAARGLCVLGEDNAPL
# Chain of D(2) dopamine receptor (Homo sapiens) (P14416 whole entry, looked up): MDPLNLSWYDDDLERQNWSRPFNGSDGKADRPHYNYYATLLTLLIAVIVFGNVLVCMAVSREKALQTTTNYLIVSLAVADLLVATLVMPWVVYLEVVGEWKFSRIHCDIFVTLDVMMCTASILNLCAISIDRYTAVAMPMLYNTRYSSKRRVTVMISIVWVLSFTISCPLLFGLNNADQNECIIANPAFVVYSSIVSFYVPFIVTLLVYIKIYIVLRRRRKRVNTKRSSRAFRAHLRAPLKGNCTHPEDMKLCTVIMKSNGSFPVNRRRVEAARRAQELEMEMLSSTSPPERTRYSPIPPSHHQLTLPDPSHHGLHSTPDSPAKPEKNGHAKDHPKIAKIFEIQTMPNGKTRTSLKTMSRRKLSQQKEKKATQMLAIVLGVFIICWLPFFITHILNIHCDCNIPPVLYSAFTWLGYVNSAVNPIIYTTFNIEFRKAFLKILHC
# Chain of 5-hydroxytryptamine receptor 2A (Homo sapiens) (P28223 whole entry, looked up): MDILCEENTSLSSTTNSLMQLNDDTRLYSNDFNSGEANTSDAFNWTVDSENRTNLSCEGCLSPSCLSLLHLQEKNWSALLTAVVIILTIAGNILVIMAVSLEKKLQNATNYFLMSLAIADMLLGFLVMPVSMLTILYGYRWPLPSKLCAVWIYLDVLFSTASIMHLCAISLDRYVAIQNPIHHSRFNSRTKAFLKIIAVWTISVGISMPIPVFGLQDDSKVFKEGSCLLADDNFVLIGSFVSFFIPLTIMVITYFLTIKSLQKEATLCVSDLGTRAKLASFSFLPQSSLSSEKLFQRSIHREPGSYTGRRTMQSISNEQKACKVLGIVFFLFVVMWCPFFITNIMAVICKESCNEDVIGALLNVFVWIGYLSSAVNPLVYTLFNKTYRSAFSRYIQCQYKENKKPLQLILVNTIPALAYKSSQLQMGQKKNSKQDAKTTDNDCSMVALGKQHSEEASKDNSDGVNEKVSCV
smiles,measurement,setting,value
CC1(C)[C@@H]2CC[C@@]1(C)[C@H](O)C2,Potency,[1],inactive
same,Potency,[2],inactive
same,Potency,[3],inactive
same,Potency,[4],inactive
same,Potency,[5],inactive
same,Potency,[6],inactive
same,Potency,[7],inactive
same,Potency,[8],inactive
same,Potency,[9],inactive
same,Potency,[10],inactive
same,Potency,[11],inactive
same,Potency,[12],inactive
same,Potency,[13],inactive
same,Potency,[14],inactive
same,Potency,[15],inactive
same,Potency,[16],inactive
same,Potency,[17],inactive
same,Potency,[18],inactive
same,Potency,[19],inactive
CCCCCCCCS(=O)(=O)Cl,Potency,[1],inactive
same,Potency,[2],inactive
same,Potency,[3],inactive
same,Potency,[4],inactive
same,Potency,[5],inactive
same,Potency,[6],inactive
same,Potency,[7],inactive
same,Potency,[8],inactive
same,Potency,[9],inactive
same,Potency,[11],inactive
same,Potency,[13],inactive
same,Potency,[16],inactive
same,Potency,[17],inactive
same,Potency,[18],inactive
same,Potency,[20],inactive
same,Potency,[19],inactive
O=C[C@H](O)[C@H](O)[C@H](O)CO,Potency,[1],inactive
same,Potency,[2],inactive
same,Potency,[3],inactive
same,Potency,[4],inactive
same,Potency,[5],inactive
same,Potency,[6],inactive
same,Potency,[8],inactive
same,Potency,[9],inactive
same,Potency,[10],inactive
same,Potency,[11],inactive
same,Potency,[12],inactive
same,Potency,[13],inactive
same,Potency,[14],inactive
same,Potency,[15],inactive
same,Potency,[16],inactive
same,Potency,[17],inactive
same,Potency,[18],inactive
same,Potency,[20],inactive
same,Potency,[19],inactive
Nc1ccc(N)c(Cl)c1,Potency,[1],inactive
same,Potency,[2],54.4 µM (active) and 27.3 µM (active)
same,Potency,[3],inactive
same,Potency,[4],inactive
same,Potency,[5],inactive
same,Potency,[6],inactive
same,Potency,[7],inactive
same,Potency,[9],inactive
same,Potency,[10],inactive
same,Potency,[11],inactive
same,Potency,[12],inactive and 21.9 µM (active)
same,Potency,[13],inactive
same,Potency,[14],inactive and 43.6 µM (active)
CC(C)[C@@H]1CC[C@@H](C)CC1=O,Potency,[1],inactive
same,Potency,[2],inactive
same,Potency,[3],inactive
same,Potency,[4],inactive
same,Potency,[5],inactive
same,Potency,[6],inactive
same,Potency,[7],inactive
same,Potency,[8],inactive
same,Potency,[9],inactive
same,Potency,[10],inactive
same,Potency,[11],inactive
same,Potency,[12],inactive
same,Potency,[13],inactive
same,Potency,[14],inactive
same,Potency,[16],inactive
same,Potency,[17],inactive
same,Potency,[20],inactive
same,Potency,[19],inactive
Cc1cc(O)cc2c1O[C@](C)(CCC[C@H](C)CCC[C@H](C)CCCC(C)C)CC2,Potency,[1],inactive
same,Potency,[2],inactive
same,Potency,[3],inactive
same,Potency,[4],inactive
same,Potency,[5],inactive
same,Potency,[6],inactive
same,Potency,[7],inactive
same,Potency,[8],inactive
same,Potency,[9],inactive
same,Potency,[12],inactive
same,Potency,[13],inactive
same,Potency,[14],inactive
same,Potency,[15],inactive
same,Potency,[16],inactive
same,Potency,[17],inactive
same,Potency,[20],inactive
O=C(O)Cc1cccc(-c2cc(CCCCCCc3ccc(O[C@H]4O[C@H](CO)[C@@H](O)[C@H](O)[C@@H]4O)c(-c4cccc(CC(=O)O)c4)c3)ccc2O[C@H]2O[C@H](CO)[C@@H](O)[C@H](O)[C@@H]2O)c1,"activity change, negative = cytotoxicity",[1],-1.5% [at 0.349 µM] (inactive)
same,"activity, positive = activation",[2],-5.74% [at 0.349 µM] (inactive)
same,activation,[3],-0.687% [at 0.29 µM] (inactive)
same,activation,[4],-0.122% [at 0.217 µM] (inactive)
same,activation,[5],-2.66% [at 0.249 µM] (inactive)
same,activation,[6],1.81% [at 0.249 µM] (inactive)
same,"activity change, negative = cytotoxicity",[7],0.362% [at 0.249 µM] (inactive)
same,"activity change, negative = cytotoxicity",[8],2.63% [at 0.249 µM] (inactive)
same,"activity change, negative = cytotoxicity",[9],-10.7% [at 0.249 µM] (inactive)
same,activation,[10],-0.0536% [at 0.249 µM] (inactive)
same,activation,[12],17.6% [at 0.292 µM] (inactive)
same,"activity, negative = inhibition",[13],12.9% [at 0.232 µM] (inactive)
same,activation,[14],-0.265% [at 0.29 µM] (inactive)
same,activation,[15],1% [at 0.349 µM] (inactive)
same,"activity change, negative = inhibition",[16],-10.4% [at 0.349 µM] (inactive)
same,"activity change, negative = inhibition",[17],2.66% [at 0.349 µM] (inactive)
same,activation,[20],-1.23% [at 0.349 µM] (inactive)
same,"activity change, negative = inhibition",[19],-1.71% [at 0.348 µM] (inactive)
O=C(O)c1ccco1,Potency,[1],inactive
same,Potency,[2],inactive
same,Potency,[3],inactive
same,Potency,[4],inactive
same,Potency,[5],inactive
same,Potency,[6],inactive
same,Potency,[7],inactive
same,Potency,[8],inactive
same,Potency,[9],inactive
same,Potency,[10],inactive
same,Potency,[11],inactive
same,Potency,[12],inactive
same,Potency,[13],inactive
same,Potency,[14],inactive
same,Potency,[15],inactive
same,Potency,[16],inactive
same,Potency,[20],inactive
same,Potency,[19],inactive
